Measurements as given in PubChem BioAssay.
Values without a mark were called inactive. Entries that show only a call come without a potency. For some assays here: Potency and affinity values are given separately. Active and inactive are the calls of the source. Unless noted, the rule behind the calls is not given here.

How the values were obtained:
[1] = antimalarial activity against Dd2 strain (AID 2302;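 active = growth inhibition above 50% at the single 2 µM test dose, taken to imply half-maximal potency below 2 µM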); settings: P. falciparum Dd2 in RBCs, LDH growth readout, 72 h; at 2 µM; hits give high values
[2] = human hepatoma cell viability loss – ATP luminescence, cytotoxicity control for P. falciparum antimalarial project, primary screen (AID 2303;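 active = inhibition above 50%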); settings: HepG2 viability, 24-48 h, at 10 µM, hits give high values
[3] = molecular target: L-lactate dehydrogenase (Plasmodium falciparum (isolate CDC / Honduras)) (UniProt Q27743); assay: PfLDH activity inhibition – cell lysate, 3D7 strain, counter-screen for P. falciparum growth inhibition project (AID 2304); settings: P. falciparum 3D7 crude extract, LDH APAD/NBT absorbance; at 2 µM; hits give high values
[4] = inhibition of 3D7 malaria parasite growth – strain 3D7 (AID 2306); settings: P. falciparum 3D7 erythrocytic growth, LDH absorbance, 72 h; at 2 µM; hits give high values
[5] = molecular target: Calcium-dependent protein kinase 1 (Plasmodium falciparum (isolate 3D7)) (UniProt P62344); assay: PfCDPK1 kinase inhibitors, biochemical, TCAMS library (AID 1159585; cut-off not given, nearly all actives have IC50 up to about 0.98 µM;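 note: inhibitors leave more ATP so luminescence rises with inhibition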); settings: recombinant PfCDPK1, Kinase-Glo ATP depletion luminescence
[6] = molecular target: Plasmodium falciparum protein kinase 6 (PK6, PF3D7_1337100) (UniProt Q8IDW1); assay: PfPK6 kinase inhibitors, biochemical, TCAMS library (AID 1159586); settings: recombinant PfPK6, Kinase-Glo ATP depletion luminescence
[7] = molecular target: Protein kinase 7 (PK7), Plasmodium falciparum 3D7 (PF3D7_0213400) (UniProt Q7YTF7); assay: inhibition of Plasmodium PK7 catalytic activity – biochemical, TCAMS antimalarial set, Kinase-Glo luminescence (AID 1159587); settings: recombinant PfPK7, Kinase-Glo ATP depletion luminescence
[8] = molecular target: Calcium-dependent protein kinase 4 (Plasmodium falciparum (isolate 3D7)) (UniProt Q8IBS5); assay: PfCDPK4 kinase inhibitors, biochemical, TCAMS library (AID 1159588; cut-off not given, nearly all actives have IC50 up to about 0.91 µM); settings: recombinant PfCDPK4, Kinase-Glo ATP depletion luminescence
Sequence of Calcium-dependent protein kinase 4 (Plasmodium falciparum (isolate 3D7)) (Q8IBS5 whole entry, looked up): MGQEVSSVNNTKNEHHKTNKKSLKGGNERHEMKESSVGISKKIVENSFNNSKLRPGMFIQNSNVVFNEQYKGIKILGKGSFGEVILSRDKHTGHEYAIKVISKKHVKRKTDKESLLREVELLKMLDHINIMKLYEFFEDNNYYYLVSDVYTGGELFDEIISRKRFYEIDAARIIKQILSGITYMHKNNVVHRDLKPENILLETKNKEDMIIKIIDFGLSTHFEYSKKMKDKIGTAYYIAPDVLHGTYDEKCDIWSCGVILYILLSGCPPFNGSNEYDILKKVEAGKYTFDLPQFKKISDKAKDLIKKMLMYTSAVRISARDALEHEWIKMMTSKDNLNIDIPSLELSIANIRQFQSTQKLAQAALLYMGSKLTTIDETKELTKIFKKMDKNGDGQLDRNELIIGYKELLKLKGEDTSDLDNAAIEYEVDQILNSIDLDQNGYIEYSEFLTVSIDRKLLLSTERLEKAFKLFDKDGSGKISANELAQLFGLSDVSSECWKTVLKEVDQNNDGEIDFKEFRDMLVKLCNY

Sequence of Plasmodium falciparum protein kinase 6 (PK6, PF3D7_1337100) (Q8IDW1 1-305): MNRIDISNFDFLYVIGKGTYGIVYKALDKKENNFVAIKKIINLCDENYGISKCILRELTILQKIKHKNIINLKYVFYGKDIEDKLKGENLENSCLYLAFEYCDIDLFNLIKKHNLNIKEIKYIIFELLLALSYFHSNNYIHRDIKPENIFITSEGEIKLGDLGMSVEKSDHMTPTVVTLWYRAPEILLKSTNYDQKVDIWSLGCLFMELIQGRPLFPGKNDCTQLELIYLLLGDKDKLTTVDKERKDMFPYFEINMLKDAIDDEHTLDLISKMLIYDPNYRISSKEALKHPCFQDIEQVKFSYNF
Sequence of Calcium-dependent protein kinase 1 (Plasmodium falciparum (isolate 3D7)) (P62344 whole entry, looked up): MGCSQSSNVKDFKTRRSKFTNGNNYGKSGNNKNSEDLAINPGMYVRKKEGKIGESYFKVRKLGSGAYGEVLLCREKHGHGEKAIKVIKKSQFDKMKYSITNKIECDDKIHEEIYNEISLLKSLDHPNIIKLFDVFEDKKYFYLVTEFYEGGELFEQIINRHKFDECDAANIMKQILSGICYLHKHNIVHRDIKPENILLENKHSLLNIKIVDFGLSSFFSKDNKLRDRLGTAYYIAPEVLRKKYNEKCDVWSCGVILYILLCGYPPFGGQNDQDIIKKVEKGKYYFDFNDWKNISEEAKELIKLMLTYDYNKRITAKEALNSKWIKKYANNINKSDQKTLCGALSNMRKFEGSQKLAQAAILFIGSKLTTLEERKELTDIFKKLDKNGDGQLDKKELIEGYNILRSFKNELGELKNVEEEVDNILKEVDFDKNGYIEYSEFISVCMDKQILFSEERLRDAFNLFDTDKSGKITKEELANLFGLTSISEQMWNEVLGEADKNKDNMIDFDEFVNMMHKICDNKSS
Sequence of Protein kinase 7 (PK7), Plasmodium falciparum 3D7 (PF3D7_0213400) (Q7YTF7 1-343): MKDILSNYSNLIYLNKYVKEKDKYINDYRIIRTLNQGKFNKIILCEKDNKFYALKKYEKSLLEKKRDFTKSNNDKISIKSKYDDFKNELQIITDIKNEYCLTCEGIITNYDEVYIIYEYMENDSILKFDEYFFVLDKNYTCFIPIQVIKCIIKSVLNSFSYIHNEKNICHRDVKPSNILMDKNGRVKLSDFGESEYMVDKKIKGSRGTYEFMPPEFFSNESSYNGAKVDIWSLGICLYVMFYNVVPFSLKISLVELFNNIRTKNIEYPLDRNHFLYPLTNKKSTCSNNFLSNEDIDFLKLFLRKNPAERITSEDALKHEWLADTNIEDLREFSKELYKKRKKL
Sequence of L-lactate dehydrogenase (Plasmodium falciparum (isolate CDC / Honduras)) (Q27743 whole entry, looked up): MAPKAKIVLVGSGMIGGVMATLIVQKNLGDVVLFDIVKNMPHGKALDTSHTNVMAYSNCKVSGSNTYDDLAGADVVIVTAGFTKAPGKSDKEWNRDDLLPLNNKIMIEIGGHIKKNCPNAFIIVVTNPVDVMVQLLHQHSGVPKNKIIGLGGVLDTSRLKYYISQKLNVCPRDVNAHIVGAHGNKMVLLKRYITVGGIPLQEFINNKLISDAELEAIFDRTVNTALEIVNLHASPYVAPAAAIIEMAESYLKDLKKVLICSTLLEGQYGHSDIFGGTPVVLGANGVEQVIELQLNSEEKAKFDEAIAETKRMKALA

| Structure (SMILES) | growth inhibition [1] | inhibition [2] | inhibition [3] | growth inhibition [4] | outcome [5] | outcome [6] | outcome [7] | outcome [8] |
| --- | --- | --- | --- | --- | --- | --- | --- | --- |
| CN(C)CCC=C1c2ccccc2Sc2c(O)cc(Cl)cc21 | 80% (active) | 8% | -9% | 100% (active) | inactive | inactive | inactive | inactive |
| NC(=O)c1ccc(NCC(=O)Nc2cccc(-c3cccc(-c4nc5ccc(C(F)(F)F)cc5[nH]4)c3)c2)cc1 | 41% | 32% | 1% | 99% (active) | inactive | inactive | inactive | inactive |
| CCCCCCN1CCCN(Cc2ccc(C(=O)Nc3ccc(C)c(F)c3)cc2)CC1 | 58% (active) | 47% | 0% | 92% (active) | inactive | inactive | inactive | inactive |
| CC(Cc1ccc(NS(=O)(=O)c2ccc(CC(C)NCCc3cccc(Cl)c3)cc2)cc1)NCCc1cccc(Cl)c1 (stereo not given) | 38% | 12% | 4% | 100% (active) | inactive | inactive | inactive | inactive |
| O=C(c1ccco1)N1CCN(c2nc(-c3ccc(Cl)cc3)nc3ccccc23)CC1 | 91% (active) | 13% | 5% | 96% (active) | inactive | inactive | inactive | inactive |
| CCOc1ccc2c(NN=Cc3cccc(OC)c3)cc(C)nc2c1 | 81% (active) | 38% | -5% | 97% (active) | inactive | inactive | inactive | inactive |
| O=C(O)c1ccc2nc(-c3ccccn3)c(-c3ccccn3)nc2c1 | 18% | 3% | 4% | 97% (active) | inactive | inactive | inactive | inactive |
| COc1ccc2nccc([C@@H](O)CN3CCC(NCCOc4ccncc4)CC3)c2c1 | -1% | 11% | 1% | 100% (active) | inactive | inactive | inactive | inactive |
| Clc1ccc(Sc2cncnc2N2CCOCC2)cc1 | -6% | 66% (active) | -2% | 95% (active) | inactive | inactive | inactive | inactive |
| Cc1ccccc1C1CCN(C2CCC(NC(=O)c3ccc(-c4ccccn4)s3)CC2)CC1 (stereo not given) | 17% | 32% | -1% | 87% (active) | inactive | inactive | inactive | inactive |
| Cc1cc(N2CCOCC2)nc(Nc2ccc(NC(=O)c3cccc4ccccc34)cc2)n1 | 11% | 44% | -1% | 95% (active) | inactive | inactive | inactive | inactive |
| O=C(Nc1ccc([N+](=O)[O-])cc1)Nc1cc(OCC(F)(F)F)cc(OCC(F)(F)F)c1 | 100% (active) | 71% (active) | 5% | 100% (active) | inactive | inactive | inactive | inactive |
| N#Cc1cc([N+](=O)[O-])ccc1-n1nc(-c2cccc(Cl)c2)n(CC2CCCO2)c1=S (stereo not given) | 89% (active) | 0% | -2% | 91% (active) | inactive | inactive | inactive | inactive |
| CCN(CC)CCN(Cc1ccc(-c2ccc(C(F)(F)F)cc2)cc1)C(=O)Cn1cc(Cc2cnn(C)c2)c(=O)nc1/C=C/c1ccc(F)cc1 | 91% (active) | 6% | 3% | 96% (active) | inactive | inactive | inactive | inactive |
| N#Cc1ccc(NC(=NC2Cc3ccccc3C2)Nc2cccc(Cl)c2Cl)c(O)c1 | 77% (active) | 15% | -10% | 94% (active) | inactive | inactive | inactive | inactive |
| CC1CCN(C(=O)[C@H](Cc2c[nH]c3ccccc23)NS(=O)(=O)c2ccc(Cl)cc2)CC1 | 99% (active) | -6% | 0% | 100% (active) | inactive | inactive | inactive | inactive |
| CN1CCN(CCCN(Cc2ccc(-c3ccc(CNCCc4ccccc4)cc3)cc2)C(=O)c2cccs2)CC1 | 78% (active) | 32% | 3% | 98% (active) | inactive | inactive | inactive | inactive |
| NCC1CCCN1Cc1cccc(-c2ccc(-c3nc4ccc(C(F)(F)F)cc4[nH]3)s2)c1 (stereo not given) | 96% (active) | 17% | -3% | 102% (active) | inactive | inactive | inactive | inactive |
| Cc1nc(-c2ccc(-c3ccc(C(=O)Nc4ccc(I)c(OCC5CCCN5C)c4)cc3)c(C)c2)no1 (stereo not given) | 39% | 100% (active) | -2% | 97% (active) | inactive | inactive | inactive | inactive |
| Cc1[nH]c(C)c(-c2ccc(CCc3ccc(C(F)(F)F)cc3)nc2)c(=O)c1Cl | 97% (active) | 24% | 2% | 97% (active) | inactive | inactive | inactive | inactive |

| Structure (SMILES) | growth inhibition [1] | inhibition [2] | inhibition [3] | growth inhibition [4] | outcome [5] | outcome [6] | outcome [7] | outcome [8] |
| --- | --- | --- | --- | --- | --- | --- | --- | --- |
| COc1ccc(Br)cc1/C=C/C(=O)Nc1cccc(C2CCN(C)CC2)c1 | 37% | 44% | -2% | 95% (active) | inactive | inactive | inactive | inactive |
| Cc1ccc(CN2CCCN(Cc3cccc(NC(=O)c4cc5ccccc5s4)c3)CC2)cc1C | 33% | 44% | -3% | 92% (active) | inactive | inactive | inactive | inactive |
| CCCCN(CCCC)C(=NCCCCCCN=C(NC(N)=NCc1ccc(Cl)c(Cl)c1)N(CCCC)CCCC)NC(N)=NCc1ccc(Cl)c(Cl)c1 | 96% (active) | 9% | -7% | 100% (active) | inactive | inactive | inactive | inactive |
| CCN(CCCN1CCCCC1)c1cc(C)nc(Nc2ccc(C)c(F)c2)n1 | 92% (active) | 20% | -5% | 102% (active) | inactive | inactive | inactive | inactive |
| NC1CCN(c2nc(NCCc3ccc(O)cc3)nc(NCc3ccccc3-c3ccccc3)n2)CC1 | 32% | 14% | 4% | 99% (active) | inactive | inactive | inactive | inactive |
| Cc1ccc(NC(=O)c2ccc(CN3CCCN(Cc4cccc(C#N)c4)CC3)cc2)cc1F | 19% | 49% | -3% | 98% (active) | inactive | inactive | inactive | inactive |
| CN(C)C(=O)CC(=O)NCc1c(Cl)cccc1Cl | 2% | 2% | -4% | 95% (active) | inactive | inactive | inactive | inactive |
| COc1ccc(C(C(=O)NC2CCN(C[C@H](O)c3ccnc4ccc(OC)cc34)CC2)N2CCN(c3ccc(Cl)c(Cl)c3)CC2)cc1 (stereo not given in full) | 79% (active) | 12% | 2% | 101% (active) | inactive | inactive | inactive | inactive |
| COc1ccc(CCNc2nc(NCc3ccccc3)c3cc(OC)c(OC)cc3n2)cc1OC | 91% (active) | 46% | 0% | 100% (active) | inactive | inactive | inactive | inactive |
| CC(C)C[C@H](NC(=O)c1ccc(OCCN2CCOCC2)cc1)C(=O)N[C@H](/C=N/NC(=O)c1ccccc1)CCc1ccccc1 | 90% (active) | 17% | -3% | 98% (active) | inactive | inactive | inactive | inactive |
| CN(C(=O)c1ccccc1)[C@@H]1c2cc(C#N)ccc2OC(C)(C)[C@H]1O | 4% | 8% | -3% | 97% (active) | inactive | inactive | inactive | inactive |
| CCc1ccc(NC(=O)c2cccc(CN3CCCN(Cc4cccc(O)c4)CC3)c2)cc1 | 50% (active) | 53% (active) | 3% | 99% (active) | inactive | inactive | inactive | inactive |
| CC(C)COc1ccc(Cl)cc1Cc1ccc(-c2nc3ccc(F)cc3[nH]2)o1 | 49% | 35% | 6% | 97% (active) | inactive | inactive | inactive | inactive |
| CCCCCCn1c2c(c(=N)c3c1CCC3)CCCC2 | 76% (active) | 31% | 4% | 99% (active) | inactive | inactive | inactive | inactive |
| CCOc1cc(Cc2cnc(N)nc2N)cc(OCC)c1-n1cccc1 | -1% | -1% | -2% | 98% (active) | inactive | inactive | inactive | inactive |
| CN(c1ccc(NC(=O)Nc2cc(C(C)(C)C)on2)cc1)c1ccnc(NCCOC(=O)Nc2cc(C(C)(C)C)on2)n1 | 54% (active) | 59% (active) | 4% | 102% (active) | inactive | inactive | inactive | inactive |
| CCN(CC)CCCNC(=O)/C(=C/C=C/c1cc2cc(Cl)c(Cl)cc2[nH]1)OC | 21% | 38% | -2% | 84% (active) | inactive | inactive | inactive | inactive |
| N#Cc1ccc(NC(=O)N2CCCN(CCCCCNC(=O)/C=C/c3ccc(Cl)c(Cl)c3)CC2)cc1 | 4% | 32% | 0% | 100% (active) | inactive | inactive | inactive | inactive |
| CCCNCc1ccc(-c2ccc(CN(Cc3cnc(C)cn3)C(=O)c3nn(-c4ccccc4)nc3C)cc2)nc1 | 49% | 22% | 0% | 99% (active) | inactive | inactive | inactive | inactive |
| CN1CCN(c2ccnc3ccc(NC(=O)Nc4ccc(-c5ccncc5)c(C(F)(F)F)c4)cc23)CC1 | 99% (active) | 12% | 6% | 99% (active) | inactive | inactive | inactive | inactive |
